Inconclusive results are not listed. A number with no mark means an inactive call. Calls come from the whole dose curve; as a rule, active = well fitted inhibition curve with a large enough effect in the repeat runs; inconclusive = weak or mixed curves; inactive = no such curve, though single readings can be large or run the other way.
assay: qHTS assay to identify small molecule antagonists of the estrogen related receptor (ERR) signaling pathway from Tox21 library (AID 1224848); conditions: ERR reporter cell line, luciferase antagonist mode, 18 h; series mostly up to 92.4 µM; activity, negative = inhibition: at the top concentration; note: nearly all actives have a fitted effect of over 50% in size
Text: U.S. Tox21 Program National Center for Advancing Translational Sciences [NCATS] NIH Chemical Genomics Center [NCGC] U.S. Environmental Protection Agency [EPA] National Institutes of Environmental Health Sciences [NIEHS] National Toxicology Program [NTP] U.S. Food and Drug Administration [FDA] Tox21 Assay Overview: Estrogen related receptors (ERRs), the first orphan nuclear receptors discovered, play an important role in the control of cellular energy metabolism. ERRs are required for high-energy production in response to the environmental challenges. ERR-alpha was also identified as an adverse marker for breast cancer progression; ERR-alpha-positive tumors have a poor prognosis. To screen and to identify environmental compounds that perturb the ERR signaling pathways could provide valuable information for potential therapeutic or preventive measures in the treatment of metabolic disease. For identifying ERR antagonists, ERR cell line (provided by NTP) has been used to screen Tox21 10K library.
Tox21 Assay Protocol Summary: The ERR cells were dispensed at 2,000 cells/5 ul/well in 1536-well white plates using a Multidrop dispenser. After the assay plates were incubated at a 37 C/5% CO2 incubator for 6 hours, 23 nL of compounds dissolved in DMSO, positive and negative controls or DMSO only was transferred to the assay plate by a pin tool. The plates were incubated at 37 C for 18 hours. 4 ul/well of One-Glo reagent was added into the assay plates using a Flying Reagent Dispenser. After 30-minute incubation at room temperature, the luminescence intensity in the plates was measured using a ViewLux plate reader.
% is set by controls: 0 for no effect and ±100 for the full control effect.

First: CCCCC(CC)COC(=O)CC#N (stereo not given)
Second: CCCCOCCCC
The “activity, negative = inhibition” value of the first is lower: -0.37% for the first, 7.93% for the second.

Compared with `O=C(O)CCCCCCCCCC(=O)O`, `CCCCCCCCCCCC(C)=O` is lower in “activity, negative = inhibition” value: 3.95% for the first, -0.278% for the second.

Going from `Cc1ccc(O)c(C(=O)c2ccccc2)c1` to `CC(=O)c1ccc2ccc3ccccc3c2c1`, the “activity, negative = inhibition” value rises from -4.95% to 18.1%.

Compared with `O=C1Nc2ccccc2C1=O`, `Cc1ccccc1OCC(=O)O` is higher in “activity, negative = inhibition” value: -3.54% for the first, -0.361% for the second.

Going from `Nc1cc(S(=O)(=O)O)ccc1O` to `COc1ccc(Cl)cc1C`, the “activity, negative = inhibition” value rises from 9.54% to 11.7%.

Compared with `CCCCCCCCOCCC#N`, `C=CCCCCCCCCOC(C)=O` is higher in “activity, negative = inhibition” value: 1.96% for the first, 11.2% for the second.

First: O=C(O)Cc1c(Cl)ccc(Cl)c1Cl
Second: BrCCOc1ccccc1
The “activity, negative = inhibition” value of the first is lower: 11% for the first, 25.8% for the second.

Going from `CCC(C)c1nccnc1OC` (stereo not given) to `CN(C)c1ccncc1`, the “activity, negative = inhibition” value falls from 1.56% to -2.18%.

Compared with `CC(CC(=O)Cl)CC(C)(C)C` (stereo not given), `CCCCCCCC(=O)N(C)C` is lower in “activity, negative = inhibition” value: 11.6% for the first, 2.16% for the second.

Going from `CC/C=C/CCCCCCCCCCOC(C)=O` to `C=CC(=O)OCCOCCOCC`, the “activity, negative = inhibition” value rises from 0.722% to 25.1%.

Compared with `C=CC(=O)CC`, `NNC(=O)CCCCC(=O)NN` is higher in “activity, negative = inhibition” value: -2.59% for the first, 0.585% for the second.

Going from `C=C(C)C(=O)OCCOC1CC2CC1C1C=CCC21` (stereo not given) to `C/C=C(\C)C(=O)OC/C=C(\C)CCC=C(C)C`, the “activity, negative = inhibition” value falls from 23.9% to 16.4%.

In the case of `CC(CN1CC(=O)NC(=O)C1)N1CC(=O)NC(=O)C1` (stereo not given), the “activity, negative = inhibition” value is reported as -6.1%.

Compared with `C[C@@H](CN1CC(=O)NC(=O)C1)N1CC(=O)NC(=O)C1`, `CC[C@@]1(c2ccccc2)NC(=O)N(C)C1=O` is lower in “activity, negative = inhibition” value: 5.29% [at 42.5 µM] for the first, 5.05% [at 42.5 µM] for the second.

First: N[C@H]1C(O)O[C@H](CO)[C@@H](O)[C@@H]1O (stereo not given in full)
Second: NC(=O)CC[C@@H](N)C(=O)O
The “activity, negative = inhibition” value of the first is higher: 6.05% [at 42.5 µM] for the first, 2.46% [at 42.5 µM] for the second.

Going from `CCN1CCN(C(=O)N[C@@H](C(=O)N[C@@H]2C(=O)N3[C@@H]2SC(C)(C)[C@H]3C(=O)O)c2ccccc2)C(=O)C1=O` to `CC(=O)SC[C@@H](C)C(=O)N1CCC[C@H]1C(=O)N[C@@H](Cc1ccccc1)C(=O)O`, the “activity, negative = inhibition” value falls from 14.9% [at 42.5 µM] to 11% [at 42.5 µM].

Compared with `CN1C(CCl)Nc2cc(Cl)c(S(N)(=O)=O)cc2S1(=O)=O` (stereo not given), `O=S(=O)(O)c1cc(I)c(O)c2ncccc12` is higher in “activity, negative = inhibition” value: 0.355% [at 42.5 µM] for the first, 4.82% [at 42.5 µM] for the second.

Going from `COc1cnc(NS(=O)(=O)c2ccc(N)cc2)nc1` to `COc1ccc2cc(CCC(C)=O)ccc2c1`, the “activity, negative = inhibition” value rises from 7.3% [at 42.5 µM] to 179% [at 42.5 µM].

Going from `N=C(N)N` to `CC(=O)SCC(CC(=O)c1ccc(C)cc1)C(=O)O` (stereo not given), the “activity, negative = inhibition” value rises from 0.218% [at 42.5 µM] to 16.2% [at 42.5 µM].

With `COC(=O)C(c1ccccc1Cl)N1CCc2sccc2C1` (stereo not given) the “activity, negative = inhibition” value was -3.74% [at 42.5 µM].

Work on `N=C(N)N1CCc2ccccc2C1` yielded an activity, negative = inhibition of 3.19% [at 8.39 µM].

Compound `C=CCCCCCCCCCCCCCC` has an activity, negative = inhibition of 3.1% [at 19 µM].

From PubChem BioAssay (Tox21)
